This passage reports cell viability, % of control (lower = more cytotoxic) results from PubChem BioAssay (NCATS).

A short description of the assay: High-throughput drug toxicity screening in the BPDCN cell line Gen2.2 (AID 1224824). Conditions: Gen2.2 BPDCN cells; at 45.8 µM (top of the series) unless noted. From the text:
Blastic plasmacytoid dendritic cell neoplasm (BPDCN) is a rare, aggressive and largely incurable hematologic malignancy originating from plasmacytoid dendritic cells (pDCs). Although an initial response to chemotherapy is common, BPDCN prognosis is extremely poor and most patients relapse with drug-resistant disease leading to a median overall survival of ~1 year after diagnosis. To explore novel potential therapeutic strategies in BPDCN, we performed a high-throughput drug toxicity screening in BPDCN cell liens, using of a library of 1,912 small molecules, enriched for compounds that are either approved or in early stages of development for cancer therapy.
A total of 500 exponentially growing Gen2.2 cells were seeded per well in 5 uL of media (RPMI + Glutamine, without phenol red plus10% FBS and 1X Pen/Strep) into 1536-well solid white high base tissue culture treated Greiner One Bio Plates (789173-F), using a multidrop combi dispenser and a small sterile cassette. Compounds and controls totaling 23nL per well (negative control DMSO and positive control 9.2 uM Bortezomib-final) were immediately added to the plates using a 1536 head pin tool from Kalypsys. The plates were then covered with stainless steel gasket lids from Kalypsys and incubated for 48 hours at 37C under 95% relative humidity with 5% CO2. After 48 hours, the plates were removed and allowed to reach room temperature before 3 uL of Cell Titer Glo reagent (Promega) were added using an Aurora Flying Reagent Dispenser Bioraptor. The plates were then spun at 1000 rpms to remove bubbles and incubated for 15 minutes at room temperature before reading on a ViewLux using a luminescent filter with a 10 second exposure. The relative luciferase units were used to calculated percent activity using DMSO as 100% and Bortezomib as 0%.
`CCCN[C@H]1CCc2nc(N)sc2C1`: the cell viability, % of control (lower = more cytotoxic) was determined as 133%. The value for `COc1cc2c(Nc3ccc(Br)cc3F)ncnc2cc1OCC1CCN(C)CC1` was 3.75%; that for `CC(=O)[C@H]1CC[C@H]2[C@@H]3CC=C4C[C@@H](O)CC[C@]4(C)[C@H]3CC[C@]12C` was 106%; that for `Nc1nc(N)nc(-c2cc(Cl)ccc2Cl)n1` was 126%. The value for `O=S(=O)(O)CCS` was 25.9%; that for `Nc1nc(N)c2nc(CNc3ccc(C(=O)NC(CCC(=O)O)C(=O)O)cc3)cnc2n1` (stereo not given) was 23.1%; that for `COc1nc(N)nc2c1ncn2[C@@H]1O[C@H](CO)[C@@H](O)[C@@H]1O` was 82.2%. The value for `Cc1nnc(C(=O)NC(C)(C)c2nc(C(=O)NCc3ccc(F)cc3)c(O)c(=O)n2C)o1` was 126%; that for `CC(C)NCC(O)c1ccc(NS(C)(=O)=O)cc1` (stereo not given) was 203%; that for `CNS(=O)(=O)Cc1ccc2[nH]cc(CCN(C)C)c2c1` was 219%. For `COc1ccc2c(c1)c(CC(=O)OCC(=O)O)c(C)n2C(=O)c1ccc(Cl)cc1`, the cell viability, % of control (lower = more cytotoxic) was found to be 144%. Take `CC(C)(C)NC(=O)[C@H]1CC[C@H]2[C@@H]3CC[C@H]4NC(=O)C=C[C@]4(C)[C@H]3CC[C@]12C`: the cell viability, % of control (lower = more cytotoxic) came to 25.5%. The value for `CN1CCN(c2c(F)cc3c(=O)c(C(=O)O)cn(CCF)c3c2F)CC1` was 140%; that for `C1CCC(C(CC2CCCCN2)C2CCCCC2)CC1` (stereo not given) was 7.33%; that for `CC(C)C1CCC(C(=O)N[C@H](Cc2ccccc2)C(=O)O)CC1` (stereo not given in full) was 139%.

On to `CCCc1nc(C)c2c(=O)[nH]c(-c3cc(S(=O)(=O)N4CCN(CC)CC4)ccc3OCC)nn12`, for which the cell viability, % of control (lower = more cytotoxic) was found to be 5.18%.

`Cn1nnc2c(C(N)=O)ncn2c1=O`: the cell viability, % of control (lower = more cytotoxic) stood at 79.7%. `COc1cnc(NS(=O)(=O)c2ccc(N)cc2)nc1`: the cell viability, % of control (lower = more cytotoxic) was found to be 32.7%. In the case of `CCOC(=O)[C@H](CCc1ccccc1)N[C@H]1CCc2ccccc2N(CC(=O)O)C1=O`, the cell viability, % of control (lower = more cytotoxic) is 22.7%. The value for `CC(N)C12CC3CC(CC(C3)C1)C2` (stereo not given) was 175%; that for `NC(N)=NC(N)=NCCc1ccccc1` was 88%; that for `CC1=NN(c2ccccc2)C(=O)C1` was 112%. Next, `Clc1ccccc1CN1CCc2sccc2C1`: 91.7%; `CO[C@@H]1[C@@H](OC(N)=O)[C@@H](O)[C@H](Oc2ccc3c(O)c(NC(=O)c4ccc(O)c(CC=C(C)C)c4)c(=O)oc3c2C)OC1(C)C`: 13.9%.

As to `O=C(O)C1CCCN(CCC=C(c2ccccc2)c2ccccc2)C1` (stereo not given), the cell viability, % of control (lower = more cytotoxic) is 145%. The value for `CCN[C@H]1C[C@H](C)S(=O)(=O)c2sc(S(N)(=O)=O)cc21` was 71.7%; that for `CC1CC2C3CCC4=CC(=O)C=C[C@]4(C)[C@@]3(F)[C@@H](O)C[C@]2(C)[C@@]1(O)C(=O)CO` (stereo not given in full) was 115%; that for `CCN(C)C(=O)Oc1cccc([C@H](C)N(C)C)c1` was 97.8%. `Cc1oc(=O)oc1CN1CCN(c2cc3c(cc2F)c(=O)c(C(=O)O)c2n3C(C)S2)CC1` (stereo not given): the cell viability, % of control (lower = more cytotoxic) is 162%. Take `OC(Cn1cncn1)(Cn1cncn1)c1ccc(F)cc1F`: the cell viability, % of control (lower = more cytotoxic) came to 66.2%.

As for `N[C@@H](C(=O)N[C@@H]1C(=O)N2C(C(=O)O)=C(Cl)CS[C@H]12)c1ccccc1`, the cell viability, % of control (lower = more cytotoxic) is 133%. Take `CCCc1cc(C(N)=S)ccn1`: the cell viability, % of control (lower = more cytotoxic) was determined as 119%. Next, `O=C(N[C@H](CO)[C@H](O)c1ccc([N+](=O)[O-])cc1)C(Cl)Cl`: 136%; `CCC(C)(C)c1ccc(CC(C)CN2C[C@@H](C)O[C@@H](C)C2)cc1` (stereo not given in full): 129%.

As for `CC(=O)Oc1ccccc1C(=O)Nc1ncc([N+](=O)[O-])s1`, the cell viability, % of control (lower = more cytotoxic) is 73% [at 92.2 µM]. The value for `CC(C)OC(=O)C(C(=O)OC(C)C)=C1SC=CS1` was 159%; that for `CNC(=O)c1cc(Oc2ccc(NC(=O)Nc3ccc(Cl)c(C(F)(F)F)c3)cc2)ccn1` was 2.89%. Next, `Cn1c(=O)c2c(ncn2CC(O)CO)n(C)c1=O` (stereo not given): 104%; `OCc1ccc(-c2nn(Cc3ccccc3)c3ccccc23)o1`: 199%. The value for `CS(=O)(=O)c1ccc([C@@H](O)[C@@H](CO)NC(=O)C(Cl)Cl)cc1` was 94.5%.
